# Reference: publication PMC5540273 (PLoS ONE, 2017)
# Values joined by “and” are separate entries in the source; they are usually repeats but may differ in a detail not shown here. Equal entries are not always repeated. Where two headings read alike, the source gives them in different places.
# How the values were obtained:
# CSF1R-autoinhibited = conditions: concentration: 1 μM, replicates: in singlicate, n = 1
# CSF1R = conditions: concentration: 1 μM, replicates: in singlicate, n = 1
# CSK = conditions: concentration: 1 μM, replicates: in singlicate; n = 1
# CSNK1A1L = conditions: concentration: 1 μM, replicates: in singlicate, n = 1
# CSNK1A1 = conditions: concentration: 1 μM, replicates: in singlicate; n = 1
# CSNK1D = conditions: concentration: 1 μM, replicates: in singlicate, n = 1
# CSNK1E = conditions: concentration: 1 μM, replicates: in singlicate, n = 1
# CSNK1G1 = conditions: concentration: 1 μM, replicates: in singlicate, n = 1
# CSNK1G2 = conditions: concentration: 1 μM, replicates: in singlicate; n = 1
# CSNK1G3 = conditions: concentration: 1 μM, replicates: in singlicate, n = 1
# 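Note: KINOMEscan kinase panel screen.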
Compound,%Inh (CSF1R-autoinhibited),%Inh (CSF1R),%Inh (CSK),%Inh (CSNK1A1L),%Inh (CSNK1A1),%Inh (CSNK1D),%Inh (CSNK1E),%Inh (CSNK1G1),%Inh (CSNK1G2),%Inh (CSNK1G3),%Inh (CSF1R-autoinhibited; 1 µM),%Inh (CSF1R; 1 µM),%Inh (CSNK1A1L; 1 µM),%Inh (CSNK1D; 1 µM),%Inh (CSNK1E; 1 µM),%Inh (CSNK1G1; 1 µM),%Inh (CSNK1G3; 1 µM)
C[C@H]1CC[C@@H](C(=O)Nc2ccccc2)CN1c1cc(-c2ccc3c(N)n[nH]c3c2)nc(N)n1 [GSK2283293],26%,0%,0%,16%,0%,0%,7%,7%,0%,7%,–,–,–,–,–,–,–
O=C(Nc1n[nH]c2nc(-c3ccco3)c(Br)cc12)c1ccc(CN2CCCC2)cc1.O=C(O)[C@H](O)[C@@H](O)C(=O)O [SB-742352],0%,71%,0%,0%,0%,0%,0%,0%,0%,0%,–,–,–,–,–,–,–
Cl.O=S(=O)(c1cccc(F)c1)c1ccc(Nc2ncnc3cc(Br)sc23)cc1Cl [GSK306886],0%,8%,30%,0%,0%,36%,22%,0%,0%,33%,–,–,–,–,–,–,–
COc1ccc(-c2oc3ncnc(N)c3c2-c2ccc(OC)cc2)cc1 [SB-589132],70%,61%,0%,12%,0%,11%,43%,0%,0%,12%,–,–,–,–,–,–,–
Cc1ccc(C)c(NC(=O)NCCNc2ccnc(Nc3ccc(F)cc3)n2)c1 [GSK1379878],15%,7%,100%,0%,11%,0%,33%,0%,0%,24%,–,–,–,–,–,–,–
CNc1nccc(-c2c(-c3ccc(F)cc3)ncn2CCCN2CCOCC2)n1 [SB-222516],0%,0%,0%,2%,0%,8%,19%,4%,10%,4%,–,–,–,–,–,–,–
OCCOCCn1ccc2ncnc(Nc3ccc(Oc4cccc(Cl)c4)c(Cl)c3)c21,0%,0%,0%,0%,0%,0%,0%,0%,0%,0%,–,–,–,–,–,–,–
CCCc1ccc(S(=O)(=O)NC2CCN(c3ccnc(Nc4ccc(OC)cc4)n3)C2)cc1 (stereo not drawn) [GSK1379737],23%,10%,0%,7%,0%,14%,19%,0%,0%,21%,–,–,–,–,–,–,–
Fc1cccc(COc2ccc(Nc3ncnc4nn5ccccc5c34)cc2Cl)c1 [GW689066],37%,0%,0%,0%,0%,3%,14%,0%,0%,3%,–,–,–,–,–,–,–
COc1cc2ncnc(Nc3ccc(OCc4ccccc4Br)c(Cl)c3)c2cc1OC.Cl [GI261590],10%,7%,7%,0%,0%,24%,24%,0%,0%,27%,–,–,–,–,–,–,–
NC(=O)c1sc(-n2cnc3ccccc32)cc1OCc1ccccc1F [GSK1024306],24%,0%,0%,0%,0%,17%,20%,0%,0%,18%,–,–,–,–,–,–,–
CC(C)N1CCC(n2cnc(-c3ccc(F)cc3)c2-c2ccnc(N)n2)CC1 [SB-223132],0%,0%,0%,31%,93.1%,96.4%,98.8%,2%,3%,6%,–,–,–,–,–,–,–
CSc1nn2c(=O)cc(N3CCOCC3)nc2n1Cc1cccc(Cl)c1Cl [GSK2347225],0%,4%,0%,32%,0%,13%,87%,6%,0%,33%,–,–,–,–,–,–,–
Clc1cccc(-c2nc(Nc3ccncc3)c3ccccc3n2)c1 [GW873004],0%,0%,0%,7%,29%,12%,23%,3%,10%,18%,–,–,–,–,–,–,–
COC(=O)c1c(-c2ccccc2)c2cc(Cl)ccc2c(=O)n1Cc1ccc(S(C)(=O)=O)cc1,6%,23%,0%,0%,21%,0%,3%,100%,0%,0%,–,–,–,–,–,–,–
Cn1ccc2ncnc(Oc3ccc(NC(=O)Nc4cccnc4)c(Cl)c3)c21,0%,82%,0%,10%,8%,0%,0%,0%,5%,0%,–,–,–,–,–,–,–
COc1ccc(Nc2nccc(N3CCC(NC(=O)c4cccc(NC(C)=O)c4)C3)n2)cc1 (stereo not drawn) [GSK1379732],49%,1%,0%,7%,0%,13%,16%,9%,0%,24%,–,–,–,–,–,–,–
CCc1nc(-c2cccc(C)c2)c(-c2ccnc(NC(=O)c3ccccc3)c2)s1,11%,11%,1%,39%,81%,89%,82%,0%,3%,0%,–,–,–,–,–,–,–

Compound,%Inh (CSF1R-autoinhibited),%Inh (CSF1R),%Inh (CSK),%Inh (CSNK1A1L),%Inh (CSNK1A1),%Inh (CSNK1D),%Inh (CSNK1E),%Inh (CSNK1G1),%Inh (CSNK1G2),%Inh (CSNK1G3),%Inh (CSF1R-autoinhibited; 1 µM),%Inh (CSF1R; 1 µM),%Inh (CSNK1A1L; 1 µM),%Inh (CSNK1D; 1 µM),%Inh (CSNK1E; 1 µM),%Inh (CSNK1G1; 1 µM),%Inh (CSNK1G3; 1 µM)
N#Cc1ccc(Oc2ccc(Nc3ncnc4cc[nH]c34)cc2Cl)cc1,3%,7%,33%,15%,2%,5%,7%,8%,25%,21%,–,–,–,–,–,–,–
Cn1ccc2ncnc(Nc3ccc(Oc4cccc(Cl)c4)c(Cl)c3)c21,1%,17%,46%,16%,14%,10%,0%,6%,0%,0%,–,–,–,–,–,–,–
COC(=O)c1cccc(NC(=O)NCCNc2ccnc(Nc3ccc(F)cc3)n2)c1 [GSK1379883],0%,14%,0%,4%,0%,3%,29%,0%,0%,25%,–,–,–,–,–,–,–
CCC(CC)(CC)n1cnc2c(N)ncnc21 [SKF-97620],35%,0%,0%,1%,0%,0%,5%,4%,0%,0%,–,–,–,–,–,–,–
COc1ccc(Nc2nccc(N3CCC(NC(=O)Nc4ccc5c(c4)OCO5)C3)n2)cc1 (stereo not drawn) [GSK1379745],16%,0%,0%,24%,0%,83%,22%,1%,2%,16%,–,–,–,–,–,–,–
Cl.Cl.c1ccc(-c2cc3ccncc3cc2OC2CCNCC2)cc1 [GSK1122999],5%,49%,0%,23%,16%,0%,41%,14%,0%,27%,–,–,–,–,–,–,–
Nc1nc(-c2ccc3c(N)n[nH]c3c2)cc(N2CCCCC2)n1 [GSK2228768],0%,1%,0%,1%,0%,11%,0%,0%,0%,4%,–,–,–,–,–,–,–
Nc1nc(-c2ccccn2)c(-c2ccnc3ccccc23)s1 [GW548057],58%,19%,3%,38%,89%,83%,79%,11%,0%,27%,–,–,–,–,–,–,–
CC(=O)Nc1n[nH]c2ncc(-c3ccccc3)cc12 [SB-548492],0%,19%,3%,21%,0%,0%,34%,0%,0%,4%,–,–,–,–,–,–,–
Cc1cccc(-c2nc(Nc3ccc4[nH]nnc4c3)c3ccccc3n2)n1 [GW867587],0%,0%,0%,0%,0%,4%,0%,0%,0%,0%,–,–,–,–,–,–,–
Fc1cccc(COc2ccc(Nc3ncnc4cc[nH]c34)cc2Cl)c1,0%,6%,24%,6%,2%,0%,10%,18%,18%,4%,–,–,–,–,–,–,–
Nc1nc(-c2ccc3c(N)n[nH]c3c2)cc(N2CCC[C@@H](C(=O)Nc3ccccc3)C2)n1.O=C(O)C(F)(F)F.O=C(O)C(F)(F)F [GSK2288359],0%,13%,8%,0%,0%,0%,15%,8%,100%,25%,–,–,–,–,–,–,–
O=C(c1ccc(-c2cc(-c3c[nH]nc3-c3ccccn3)ccn2)cc1)N1CCCC1 [GW792479],0%,0%,17%,0%,59%,49%,30%,9%,9%,0%,–,–,–,–,–,–,–
CC(C)(C)c1ccc(-n2cnc3c(N)ncnc32)cc1 [SKF-97263],0%,58%,0%,17%,40%,3%,18%,6%,13%,25%,–,–,–,–,–,–,–
FC(F)(F)c1cc(Nc2nccc(-c3c(-c4ccc(Cl)cc4)nn4ncccc34)n2)ccc1Cl [GW829351],0%,0%,0%,0%,0%,81%,79%,0%,0%,0%,–,–,–,–,–,–,–
Nc1n[nH]c2nnc(-c3ccccc3)cc12 [SB-517389],0%,18%,0%,10%,0%,6%,28%,7%,0%,17%,–,–,–,–,–,–,–
Cl.Fc1ccccc1COc1ccc(Nc2ncnc3ccc(-c4nnc(C(F)(F)F)o4)cc23)cc1Cl [GW424170],0%,6%,0%,0%,0%,5%,22%,0%,0%,30%,–,–,–,–,–,–,–
COc1ccc(-c2nc3n(c2-c2ccncc2)CCC3)cc1 [SKF-104493],–,–,0%,–,0%,–,–,–,0%,–,6% and 9%,23% and 2%,12% and 0%,40% and 18%,22% and 7%,0% and 13%,6% and 14%
